Assay in all cases: HT-SELEX; high values mean tight binding
Common to all, as to details: protein: recombinant; vector His6-GST; dsDNA, one strand shown

The target in test [1] is T1, SALL4 ZFC4 WT (HT-SELEX) (Mus musculus, UniProt Q8BX22 870-940).
T1 sequence: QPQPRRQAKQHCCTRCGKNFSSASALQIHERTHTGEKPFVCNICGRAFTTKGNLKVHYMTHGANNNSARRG
The method in brief:
(§1)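 Up to 6 cycles of selection were run in triplicate. In each, purified recombinant mouse SALL4 zinc finger cluster 4 (residues 870–940, 1 µg) was incubated with library DNA (1.5 µg first cycle, 200 ng later) in 100 µl of 10 mM Tris–HCl pH 7.5, 50 mM NaCl, poly(dI-dC), DTT for 10 min at room temperature, then complexes were captured on Ni2+ beads, washed and PCR-amplified; final pools were MiSeq-sequenced and scanned for 6-mers. Binding signal is each canonical k-mer's read fraction as fold change versus the initial random library.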

In test [2] the target is T2, SALL4 ZFC4 R900W (HT-SELEX) (Mus musculus, UniProt Q8BX22 870-940, R900W).
T2 sequence: T1 sequence with R31W
The method in brief: as §1

The target in test [3] is T3, SALL4 ZFC4 G921D (HT-SELEX) (Mus musculus, UniProt Q8BX22 870-940, G921D).
T3 sequence: T1 sequence with G52D
The method in brief:
as §1

Changes are numbered by the printed parent chain.

As for CAGCTA, the binding signal is 0.637 ± 0.0596 fold-change vs cycle 0 in test [1], 0.727 ± 0.0267 fold-change vs cycle 0 in test [2] and 0.82 ± 0.0545 fold-change vs cycle 0 in test [3].

For the sequence ATCAAG, the binding signal in test [1] stood at 1.41 ± 0.0614 fold-change vs cycle 0; in test [2] it was 1.55 ± 0.0618 fold-change vs cycle 0; in test [3] it was 1.47 ± 0.0828 fold-change vs cycle 0.

Regarding GAATGC, the binding signal in test [1] amounted to 0.632 ± 0.0438 fold-change vs cycle 0; in test [2], 0.728 ± 0.0366 fold-change vs cycle 0; in test [3], 0.816 ± 0.0183 fold-change vs cycle 0.

Consider AAGAAG, for which the results for the binding signal in test [1], in test [2] and in test [3] were 1.4 ± 0.0333 fold-change vs cycle 0, 1.63 ± 0.0977 fold-change vs cycle 0 and 1.45 ± 0.147 fold-change vs cycle 0, respectively.

With AACGAC, the binding signal in test [1] is 0.568 ± 0.0525 fold-change vs cycle 0; in test [2] it was 0.668 ± 0.0478 fold-change vs cycle 0; in test [3], 0.771 ± 0.0138 fold-change vs cycle 0.

With GATCCA, the binding signal in test [1] amounted to 0.791 ± 0.0326 fold-change vs cycle 0; in test [2] it was 0.883 ± 0.0218 fold-change vs cycle 0; in test [3], 0.996 ± 0.0315 fold-change vs cycle 0.

Take CTAAAA: the binding signal came out at 1.62 ± 0.0677 fold-change vs cycle 0 in test [1], 1.63 ± 0.131 fold-change vs cycle 0 in test [2] and 1.51 ± 0.106 fold-change vs cycle 0 in test [3].

As to AGGGAT, the binding signal in test [1] turned out to be 0.9983 ± 0.00779 fold-change vs cycle 0; in test [2], 1.11 ± 0.0341 fold-change vs cycle 0; in test [3], 1.07 ± 0.0457 fold-change vs cycle 0.

For the sequence GGTCAC, the binding signal in test [1] is 0.432 ± 0.0454 fold-change vs cycle 0; in test [2] it was 0.512 ± 0.0261 fold-change vs cycle 0; in test [3], 0.662 ± 0.0597 fold-change vs cycle 0.

Take AGGACC: the binding signal worked out at 0.441 ± 0.038 fold-change vs cycle 0 in test [1], 0.54 ± 0.0359 fold-change vs cycle 0 in test [2] and 0.632 ± 0.0389 fold-change vs cycle 0 in test [3].

With AGTTTC, the binding signal in test [1] was found to be 1.25 ± 0.0447 fold-change vs cycle 0; in test [2] it was 1.33 ± 0.0345 fold-change vs cycle 0; in test [3], 1.3 ± 0.112 fold-change vs cycle 0.

On to ATTTGA, for which the results for the binding signal in test [1], in test [2] and in test [3] were 1.85 ± 0.0312 fold-change vs cycle 0, 1.79 ± 0.0613 fold-change vs cycle 0 and 1.65 ± 0.0905 fold-change vs cycle 0, respectively.

In the case of AATGGT, the binding signal in test [1] was determined as 1.28 ± 0.0798 fold-change vs cycle 0; in test [2], 1.35 ± 0.0595 fold-change vs cycle 0; in test [3] it was 1.32 ± 0.061 fold-change vs cycle 0.

In the case of AGCACT, the values for the binding signal in test [1], in test [2] and in test [3] were 0.65 ± 0.0278 fold-change vs cycle 0, 0.746 ± 0.0409 fold-change vs cycle 0 and 0.859 ± 0.0159 fold-change vs cycle 0, respectively.

With GACCTA, the binding signal in test [1] stood at 0.743 ± 0.0147 fold-change vs cycle 0; in test [2] it was 0.857 ± 0.0141 fold-change vs cycle 0; in test [3] it was 0.926 ± 0.0368 fold-change vs cycle 0.

Turning to GACGTC, the binding signal in test [1] came out at 0.306 ± 0.00649 fold-change vs cycle 0; in test [2], 0.386 ± 0.024 fold-change vs cycle 0; in test [3], 0.522 ± 0.0468 fold-change vs cycle 0.

As for CTGAAA, the binding signal was found to be 1.19 ± 0.0701 fold-change vs cycle 0 in test [1], 1.28 ± 0.0787 fold-change vs cycle 0 in test [2] and 1.21 ± 0.0732 fold-change vs cycle 0 in test [3].

As for ACTCGG, the figures for the binding signal in test [1], in test [2] and in test [3] were 0.394 ± 0.0337 fold-change vs cycle 0, 0.467 ± 0.0183 fold-change vs cycle 0 and 0.588 ± 0.0373 fold-change vs cycle 0, respectively.

On to AAGACC, for which the binding signal was 0.72 ± 0.0283 fold-change vs cycle 0 in test [1], 0.834 ± 0.0193 fold-change vs cycle 0 in test [2] and 0.911 ± 0.0351 fold-change vs cycle 0 in test [3].

As to AAAGCG, the binding signal is 0.393 ± 0.0227 fold-change vs cycle 0 in test [1], 0.489 ± 0.0338 fold-change vs cycle 0 in test [2] and 0.601 ± 0.0731 fold-change vs cycle 0 in test [3].

Turning to TAGCAA, the binding signal in test [1] was found to be 1.14 ± 0.0337 fold-change vs cycle 0; in test [2], 1.17 ± 0.0822 fold-change vs cycle 0; in test [3], 1.21 ± 0.0899 fold-change vs cycle 0.

As to GAGCAA, the binding signal came to 0.613 ± 0.0271 fold-change vs cycle 0 in test [1], 0.69 ± 0.0379 fold-change vs cycle 0 in test [2] and 0.797 ± 0.00723 fold-change vs cycle 0 in test [3].

Take CCTGTC: the binding signal in test [1] came to 0.437 ± 0.00717 fold-change vs cycle 0; in test [2] it was 0.533 ± 0.0129 fold-change vs cycle 0; in test [3] it was 0.619 ± 0.0538 fold-change vs cycle 0.

Turning to GCAACC, the binding signal in test [1] is 0.327 ± 0.0217 fold-change vs cycle 0; in test [2] it was 0.365 ± 0.0107 fold-change vs cycle 0; in test [3], 0.503 ± 0.0559 fold-change vs cycle 0.

AAAGCA: the binding signal in test [1] turned out to be 1.06 ± 0.0392 fold-change vs cycle 0; in test [2] it was 1.13 ± 0.0246 fold-change vs cycle 0; in test [3], 1.14 ± 0.0213 fold-change vs cycle 0.

As to AGCATG, the binding signal in test [1] stood at 0.713 ± 0.0228 fold-change vs cycle 0; in test [2], 0.806 ± 0.0264 fold-change vs cycle 0; in test [3], 0.882 ± 0.0429 fold-change vs cycle 0.

Turning to CGAATC, the values for the binding signal in test [1], in test [2] and in test [3] were 0.662 ± 0.00887 fold-change vs cycle 0, 0.742 ± 0.0291 fold-change vs cycle 0 and 0.827 ± 0.0621 fold-change vs cycle 0, respectively.

As to AACGTC, the binding signal in test [1] was 0.624 ± 0.0116 fold-change vs cycle 0; in test [2] it was 0.722 ± 0.0138 fold-change vs cycle 0; in test [3] it was 0.813 ± 0.0314 fold-change vs cycle 0.

In the case of CGTGAA, the binding signal in test [1] came to 0.669 ± 0.0388 fold-change vs cycle 0; in test [2] it was 0.776 ± 0.0286 fold-change vs cycle 0; in test [3], 0.834 ± 0.041 fold-change vs cycle 0.

In the case of TAAAAA, the binding signal in test [1] is 3.23 ± 0.33 fold-change vs cycle 0; in test [2], 2.2 ± 0.213 fold-change vs cycle 0; in test [3], 1.92 ± 0.229 fold-change vs cycle 0.

For the origin of these results see publication PMC9838217, “Structure of SALL4 zinc finger domain reveals link between AT-rich DNA binding and Okihiro syndrome”.
